Measured values: PubChem BioAssay AID1159580 (chemical genetic matrix, 2015)
Where “and” joins values, the source holds several entries; their conditions need not be identical. Identical values can stand only once. In all, about 5,500 compounds went through this assay and about 2,000 (36%) were called active. Another 18% or so got no clear call; they are omitted. Rule as the data show it: active = normalized growth mostly below about 0.91 (no sharp cut-off); inconclusive = no clear call, values can overlap the other calls; inactive = mostly above about 0.92. The list shows a part of the results.

Test: chemical genetic growth profiling, strain panel (AID 1159580);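 also: tested at 20 µM; growth read once vehicle control cultures reached saturation at 30 °C; 1 = growth at the plate median or of vehicle wells; lower values mean less growth of the strain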
Conditions: growth OD

Measured: normalized growth

CC(CCc1ccccc1)NCC(O)c1ccc(O)c(C(N)=O)c1 (stereo not given)
inactive: S. cerevisiae deletion strains, locus YJR075W, strain HOC1, active compounds read low 1 | S. cerevisiae deletion strains, locus YKL009W, strain mrt4, active compounds read low 1.01 | S. cerevisiae deletion strains, locus YKL068W, active compounds read low 1.01 | S. cerevisiae deletion strains, locus YKL085W, strain MDH1 (second series), active compounds read low 1.01 | S. cerevisiae deletion strains, locus YKL085W, strain MDH1, active compounds read low 1.01 | S. cerevisiae deletion strains, locus YKL160W, strain elf1, active compounds read low 1 | S. cerevisiae deletion strains, locus YKL190W, strain CNB1, active compounds read low 1 | S. cerevisiae deletion strains, locus YKR001C, strain vps1, active compounds read low 1.03 | S. cerevisiae deletion strains, locus YKR026C, strain gcn3, active compounds read low 1.01 | S. cerevisiae deletion strains, locus YKR091W, strain srl3, active compounds read low 0.997 | S. cerevisiae deletion strains, locus YLL001W, strain dnm1, active compounds read low 1 | S. cerevisiae deletion strains, locus YLL026W, active compounds read low 1 | S. cerevisiae deletion strains, locus YLL041C, strain sdh2, active compounds read low 1 | S. cerevisiae deletion strains, locus YLR027C, strain aat2, active compounds read low 0.992 | S. cerevisiae deletion strains, locus YLR039C, strain RIC1, active compounds read low 1.05 | S. cerevisiae deletion strains, locus YLR058C, strain SHM2, active compounds read low 1 | S. cerevisiae deletion strains, locus YLR102C, strain apc9, active compounds read low 1.01 | S. cerevisiae deletion strains, locus YLR113W, strain HOG1, active compounds read low 1.08 | S. cerevisiae deletion strains, locus YLR221C, strain rsa3, active compounds read low 1.01 | S. cerevisiae deletion strains, locus YLR258W, strain gsy2, active compounds read low 1.01 | S. cerevisiae deletion strains, locus YLR262C, strain YPT6 (second series), active compounds read low 1.02 | S. cerevisiae deletion strains, locus YLR262C, strain YPT6, active compounds read low 1.04 | S. cerevisiae deletion strains, locus YLR268W, strain sec22, active compounds read low 1.02 | S. cerevisiae deletion strains, locus YLR320W, strain mms22, active compounds read low 1.02 | S. cerevisiae deletion strains, locus YLR330W, strain CHS5, active compounds read low 1.01 | S. cerevisiae deletion strains, locus YLR342W, strain FKS1 (second series), active compounds read low 1.08 | S. cerevisiae deletion strains, locus YLR342W, strain FKS1, active compounds read low 1.01 | S. cerevisiae deletion strains, locus YLR357W, strain rsc2, active compounds read low 0.96 | S. cerevisiae deletion strains, locus YLR370C, strain arc18, active compounds read low 1 | S. cerevisiae deletion strains, locus YLR371W, strain rom2, active compounds read low 1.02 | S. cerevisiae deletion strains, locus YLR384C, strain iki3, active compounds read low 1.02 | S. cerevisiae deletion strains, locus YLR418C, strain cdc73, active compounds read low 1.06 | S. cerevisiae deletion strains, locus YML016C, strain PPZ1, active compounds read low 1.01 | S. cerevisiae deletion strains, locus YML032C, strain rad52, active compounds read low 0.996 | S. cerevisiae deletion strains, locus YML120C, strain ndi1, active compounds read low 1.01 | S. cerevisiae deletion strains, locus YML124C, strain tub3, active compounds read low 1.01 | S. cerevisiae deletion strains, locus YMR058W, strain fet3, active compounds read low 1 | S. cerevisiae deletion strains, locus YMR078C, strain ctf18, active compounds read low 1.01 | S. cerevisiae deletion strains, locus YMR125W, strain sto1, active compounds read low 0.997 | S. cerevisiae deletion strains, locus YMR129W, active compounds read low 1.01 | S. cerevisiae deletion strains, locus YMR205C, strain PFK2, active compounds read low 1.01 | S. cerevisiae deletion strains, locus YMR223W, strain ubp8, active compounds read low 1.04 | S. cerevisiae deletion strains, locus YMR231W, strain pep5, active compounds read low 1.01 | S. cerevisiae deletion strains, locus YMR263W, strain SAP30, active compounds read low 0.988 | S. cerevisiae deletion strains, locus YMR307W, strain GAS1, active compounds read low 1.04 | S. cerevisiae deletion strains, locus YNL067W, strain RPL9B, active compounds read low 0.988 | S. cerevisiae deletion strains, locus YNL071W, strain lat1, active compounds read low 1 | S. cerevisiae deletion strains, locus YNL153C, strain GIM3, active compounds read low 0.979 and 1.02 | S. cerevisiae deletion strains, locus YNL175C, strain NOP13, active compounds read low 1.01 | S. cerevisiae deletion strains, locus YNL183C, strain NPR1, active compounds read low 0.986 | S. cerevisiae deletion strains, locus YNL197C, strain WHI3, active compounds read low 0.999 | S. cerevisiae deletion strains, locus YNL209W, strain ssb2, active compounds read low 1.01 | S. cerevisiae deletion strains, locus YNL224C, strain SQS1, active compounds read low 1.01 | S. cerevisiae deletion strains, locus YNL233W, strain BNI4, active compounds read low 0.994 | S. cerevisiae deletion strains, locus YNL248C, strain rpa49, active compounds read low 0.998 | S. cerevisiae deletion strains, locus YNL250W, strain rad50, active compounds read low 1.03 | S. cerevisiae deletion strains, locus YNL271C, strain bni1, active compounds read low 1.01 | S. cerevisiae deletion strains, locus YNL298W, strain CLA4, active compounds read low 1.02 | S. cerevisiae deletion strains, locus YNL307C, strain MCK1, active compounds read low 1.03 | S. cerevisiae deletion strains, locus YNL322C, strain KRE1 (second series), active compounds read low 0.993 | S. cerevisiae deletion strains, locus YNL322C, strain KRE1, active compounds read low 0.998 | S. cerevisiae deletion strains, locus YNR049C, strain mso1, active compounds read low 0.999 | S. cerevisiae deletion strains, locus YNR052C, strain pop2, active compounds read low 1.02 | S. cerevisiae deletion strains, locus YOL006C, strain TOP1, active compounds read low 0.976 | S. cerevisiae deletion strains, locus YOL012C, strain htz1 0.754 | S. cerevisiae deletion strains, locus YOL147C, strain pex11, active compounds read low 1.01 | S. cerevisiae deletion strains, locus YOR001W, strain rrp6, active compounds read low 1.02 | S. cerevisiae deletion strains, locus YOR061W, strain CKA2, active compounds read low 1.01 | S. cerevisiae deletion strains, locus YOR069W, strain VPS5, active compounds read low 1 | S. cerevisiae deletion strains, locus YOR070C, strain gyp1, active compounds read low 0.996 | S. cerevisiae deletion strains, locus YOR080W, strain dia2, active compounds read low 0.999 | S. cerevisiae deletion strains, locus YOR083W, strain WHI5 (second series), active compounds read low 1.02 | S. cerevisiae deletion strains, locus YOR083W, strain WHI5, active compounds read low 1.01 | S. cerevisiae deletion strains, locus YOR106W, strain vam3, active compounds read low 1.02 | S. cerevisiae deletion strains, locus YOR136W, strain idh2, active compounds read low 1 | S. cerevisiae deletion strains, locus YOR144C, strain elg1, active compounds read low 1.01 | S. cerevisiae deletion strains, locus YOR184W, strain ser1, active compounds read low 1.01 | S. cerevisiae deletion strains, locus YOR231W, strain MKK1, active compounds read low 1.07 | S. cerevisiae deletion strains, locus YOR265W, strain rbl2, active compounds read low 0.992 | S. cerevisiae deletion strains, locus YOR270C, strain vph1, active compounds read low 1.04 | S. cerevisiae deletion strains, locus YOR290C, strain snf2, active compounds read low 1.03 | S. cerevisiae deletion strains, locus YOR316C, strain cot1, active compounds read low 1.02 | S. cerevisiae deletion strains, locus YPL051W, strain arl3, active compounds read low 1 | S. cerevisiae deletion strains, locus YPL055C, strain LGE1, active compounds read low 0.945 and 0.997 | S. cerevisiae deletion strains, locus YPL078C, strain atp4, active compounds read low 1 | S. cerevisiae deletion strains, locus YPL106C, strain sse1, active compounds read low 1.01 | S. cerevisiae deletion strains, locus YPL240C, strain hsp82, active compounds read low 1.01 | S. cerevisiae deletion strains, locus YPL241C, strain CIN2, active compounds read low 1 | S. cerevisiae deletion strains, locus YPL256C, strain CLN2, active compounds read low 1.04 | S. cerevisiae deletion strains, locus YPR119W, strain clb2, active compounds read low 1.02 | S. cerevisiae deletion strains, locus YPR141C, strain kar3, active compounds read low 1.01 | S. cerevisiae deletion strains, locus YPR163C, strain tif3, active compounds read low 1.03 | S. cerevisiae deletion strains, locus YPR167C, strain met16, active compounds read low 1.01 | S. cerevisiae deletion strains, strain wtn01, active compounds read low 1.03 | S. cerevisiae strains, strain wild type, active compounds read low 1
